The values below come from PubChem BioAssay (Tox21).

“And” between values parts separate entries of the source, which are not always exact repeats. Equal entries are not always repeated. Results filed as inconclusive are left out. Where a call stands in place of a potency, no number is given. A structure can be active in one record and inactive in another. The source made the active and inactive calls. The call rests on the fitted dose curve; in most records, active means well fitted activation curve with a large enough effect in the repeat runs; inconclusive means weak or mixed curves; inactive means flat fitted curve, though single readings scatter.
Potency means the concentration at half of the fitted maximal effect.

This assay can be described thus: A CellTox Green Cytotoxicity Assay to monitor cytotoxicity in HEK293 cells - 32 hour (AID 1224881). Further: nearly all actives have a fitted effect of over 40% in size. The following applies: CellTox Green fluorescence; series mostly up to 76.8 µM. From the text:
National Center for Advancing Translational Sciences [NCATS]
NIH Chemical Genomics Center [NCGC]
U.S. Environmental Protection Agency [EPA]
National Institutes of Environmental Health Sciences [NIEHS]
National Toxicology Program [NTP]
Cell-based models are critical for drug discovery. Determining the natural cytotoxic effects resulting from test compounds is an essential research activity. A CellTox Green Cytotoxicity Assay to monitor cytotoxicity in real time of continues cell culture during 40 hours of the compound treatment was used to screen Tox21 10K library compounds in Hek293 cells. CellTox Green Cytotoxicity Assay is a nonlytic, homogeneous, biofluorescent method to measure cytotoxicity in cell culture after experimental manipulation. The assay system uses a proprietary asymmetric cyanine dye that is excluded from viable cells but preferentially stains the dead cell's DNA. […] Viable cells produce no appreciable increases in fluorescence. Therefore, the fluorescence signal produced by the binding interaction with dead cell DNA is proportional to cytotoxicity.
The mixture of Hek293 cell suspension and reagents were dispensed at 600cells/6 ul/well in 1536-well tissue culture treated black solid bottom plates using a Multidrop dispenser. After the assay plates were incubated at a 37 C/5% CO2 incubator for 5 hours, 23 nL of compounds dissolved in DMSO, positive and negative controls was transferred to the assay plate by a pintool work station. The plates were incubated at 37 C for 40 hours. The fluorescence intensity were measured at 0h, 8h, 16h, 24h, 32h and 40h time points using ViewLux plate reader during compound treatment.
With `CCCCOC(=O)CCCCCCCCC(=O)OCCCC`, the Potency result was “inactive”.

In the case of `O=C1OC(c2ccc(O)cc2)(c2ccc(O)cc2)c2ccccc21`, the Potency result is “inactive”.

`NC(=O)NO`: the Potency result is “inactive”.

As for `NC(=O)N1c2ccccc2C=Cc2ccccc21`, the Potency result was “inactive”.

As to `CC(O)COc1ccccc1` (stereo not given), the Potency result was “inactive”.

With `COCC(C)N` (stereo not given), the Potency result is “inactive”.

As for `C[C@]12C=CC(=O)C=C1CC[C@@H]1[C@@H]2C(=O)C[C@@]2(C)[C@H]1CC[C@]2(O)C(=O)CO`, the Potency entry is “inactive”.

Regarding `C1CNCCN1`, the Potency result is “inactive”.

For `C[C@]12CC[C@@H]3c4ccc(O)cc4CC[C@H]3[C@@H]1CCC2=O`, the Potency was 49 µM (active) and inactive.

`O=[N+]([O-])c1ccc(O)cc1`: the Potency result was “inactive”.

For the compound `CCCCCCCCOc1ccc(C(=O)c2ccccc2)c(O)c1`, the Potency result is “inactive”.

`CCN(CC)CCOC(=O)c1ccc(N)cc1`: the Potency entry was “inactive”.

Take `Cc1cnc(NC(=O)C2=C(O)c3ccccc3S(=O)(=O)N2C)s1`: the Potency result was “inactive”.

Take `CCCCCCCCCCCCCCCCCC(=O)OCC(O)CO` (stereo not given): the Potency result was “inactive”.

For `CCn1cc(C(=O)O)c(=O)c2ccc(C)nc21`, the Potency entry is “inactive”.

With `O=C(O)Cc1cccc2ccccc12`, the Potency entry was “inactive”.

For `NC(=O)N/N=C/c1ccc([N+](=O)[O-])o1`, the Potency result is “inactive”.

For the compound `COCCOCCOC`, the Potency entry is “inactive”.

In the case of `CCCCCCCC(=O)OCC(O)CO` (stereo not given), the Potency entry is “inactive”.

Regarding `CCCCOCCOCCSC#N`, the Potency entry was “inactive”.

For `CC(C)=CCC/C(C)=C/CO`, the Potency entry was “inactive”.

As to `Nc1cccc(N)c1`, the Potency result was “inactive”.

With `CC(C)CC(C)CC(O)CC(C)C` (stereo not given), the Potency result was “inactive”.

On to `CC(C)(C)CC(C)(C)c1ccc(O)c(-n2nc3ccccc3n2)c1`, for which the Potency entry is “inactive”.

As for `c1ccc2[nH]c(-c3cscn3)nc2c1`, the Potency entry was “inactive”.

For the compound `NC(N)=NC(N)=NCCc1ccccc1`, the Potency entry was “inactive”.

Consider `C=C(C)C(N)=O`, for which the Potency result was “inactive”.

Turning to `CCCCOCCOCCOC(C)=O`, the Potency result was “inactive”.

In the case of `C[C@]12C[C@H](O)[C@H]3[C@@H](CCC4=CC(=O)CC[C@@]43C)[C@@H]1CC[C@@H]2C(=O)CO`, the Potency entry is “inactive”.

With `CO[C@H]1C=CO[C@@]2(C)Oc3c(C)c(O)c4c(O)c(c(/C=N/N5CCN(C)CC5)c(O)c4c3C2=O)NC(=O)/C(C)=C\C=C[C@H](C)[C@H](O)[C@@H](C)[C@@H](O)[C@@H](C)[C@H](OC(C)=O)[C@@H]1C`, the Potency entry was “inactive”.

Turning to `Cc1cccc(Nc2cc(Cl)nc(SCC(=O)O)n2)c1C`, the Potency entry was “inactive”.

Consider `CC(=O)c1ccc(S(=O)(=O)NC(=O)NC2CCCCC2)cc1`, for which the Potency entry was “inactive”.

Take `C=CC(=O)NC(C)(C)CS(=O)(=O)O`: the Potency entry is “inactive and 43.6 µM (active)”.

Turning to `COC(=O)c1ccc(O)cc1`, the Potency entry was “inactive”.

Turning to `C/C=C/c1ccc(O)c(OC)c1`, the Potency entry was “inactive”.

As to `COc1ccc(C(=O)c2ccccc2)c(O)c1`, the Potency entry was “inactive”.

Consider `CN/C(=C\[N+](=O)[O-])NCCSCc1ccc(CN(C)C)o1`, for which the Potency result is “inactive”.

For the compound `Cc1ccc(O)c(-n2nc3ccccc3n2)c1`, the Potency entry is “inactive”.

Turning to `CCOC(=O)C(C)(C)Oc1ccc(Cl)cc1`, the Potency result is “inactive”.

In the case of `O=c1cc[nH]c(=O)[nH]1`, the Potency entry is “inactive”.
